The values below come from paper PMC5540273 (PLoS ONE, 2017).

What all share (settings): concentration: 1 μM,replicates: in singlicate; n = 1
Assay [1] deals with PRKD3.
In assay [2] the test system is PRKG1.
The test system of assay [3] is PRKG2.
Assay [4] deals with T1, PRKR.
T1 construct: gene EIF2AK2

In assay [5] the test system is PRKX.
The test system of assay [6] is PRP4.
The subject of assay [7] is T2, PYK2.
T2 construct: gene PTK2B

Assay [8] concerns QSK.
The test system of assay [9] is RAF1.
The test system of assay [10] is RET.
The test system of assay [11] is RIOK1.
In assay [12] the test system is RIOK2.
Assay [13] deals with RIOK3.
The test system of assay [14] is RIPK1.
Assay [15] concerns RIPK2.
The test system of assay [16] is RIPK4.
Assay [17] relates to RIPK5.
Assay [18] concerns ROCK1.
The subject of assay [19] is ROCK2.
For assay [20], the system named is ROS1.
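Also: KINOMEscan kinase panel screen.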

In the case of `O=C1NCCc2[nH]c(-c3ccncc3)cc21`, the “%Inh” value stood at 43% in assay [1]; 83% in assay [2]; 99.1% in assay [3]; 9% in assay [4]; 28% in [5]; 43% in [6]. Also, the “%Inh” value came to 0% in assay [7]; 0% in [8]; 17% in assay [9]; 0% in assay [10]; 35% in assay [11]; 20% in assay [12]. Also, the “%Inh” value in assay [13] is given as 30%; in assay [14] it was 4%; in assay [15], 4%; in assay [16] it was 56%; in assay [17], 24%; in assay [18] it was 97.9%. Moreover, the “%Inh” value was found to be 95.4% in assay [19] and 21% in [20].
For `CC(=O)Nc1nc2cnc(Nc3cc(NC(=O)c4cccc(CC(C)(C)C#N)c4)ccc3C)nc2s1`, the “%Inh” value in [1] is on record as 0%; in assay [2], 0%; in assay [3], 17%; in [4], 0%; in assay [5], 35%; in assay [6], 6%. The “%Inh” value in assay [7] was determined as 9%; in assay [8], 0%; in assay [9] it was 99.5%; in assay [10] it was 99.7%; in assay [11], 0%; in [12] it was 22%. The “%Inh” value in assay [13] amounted to 0%; in assay [14], 0%; in assay [15] it was 0%; in [16], 25%; in assay [17] it was 0%; in assay [18], 19%. For the same compound, the “%Inh” value came out at 0% in assay [19] and 6% in assay [20].
In the case of `CN(c1ccc2c(c1)nc(NCc1ccc(F)cc1)n2C)c1ccnc(Nc2ccc(CS(C)(=O)=O)cc2)n1.Cl` [GW813244], the “%Inh” value was determined as 7% in assay [1]; 9% in [2]; 0% in assay [3]; 0% in [4]; 0% in [5]; 0% in [6]. The “%Inh” value in assay [7] is given as 39%; in assay [8], 0%; in assay [9] it was 96.4%; in assay [10], 100%; in assay [11], 1%; in [12], 21%. Also, the “%Inh” value in assay [13] is given as 17%; in [14], 99.8%; in [15] it was 25%; in assay [16] it was 24%; in assay [17], 50%; in [18], 0%. The “%Inh” value in [19] was 42%; in assay [20] it was 57%.
As for `CC(=O)Nc1ccc(-c2cc3ncnc(SCC(=O)O)c3s2)cc1`, the “%Inh” value in [1] came out at 7%; in [2], 1%; in [3] it was 10%; in assay [4], 23%; in [5], 24%; in assay [6], 22%. The “%Inh” value in [7] is 0%; in assay [8], 1%; in [9], 14%; in assay [10] it was 15%; in assay [11], 8%; in assay [12] it was 0%. In addition, the “%Inh” value is recorded as 15% in [13]; 0% in [14]; 0% in [15]; 2% in [16]; 14% in [17]; 0% in assay [18]. The entries for the “%Inh” value in assay [19] and in assay [20] were 0% and 6%, respectively.
With `C[C@@H]1CNc2c(sc3ccc4nc(-c5ccncc5)ccc4c23)C(=O)N1`, the “%Inh” value came to 34% in assay [1]; 35% in assay [2]; 57% in assay [3]; 0% in assay [4]; 34% in [5]; 0% in [6]. Further, the “%Inh” value in [7] is reported as 3%; in [8], 0%; in assay [9] it was 0%; in [10], 14%; in [11], 0%; in [12], 0%. Besides, the “%Inh” value in assay [13] is given as 5%; in assay [14], 0%; in assay [15] it was 0%; in assay [16], 0%; in assay [17], 0%; in [18] it was 14%. Moreover, the “%Inh” value in assay [19] is listed as 1%; in assay [20], 14%.
For `CN(c1ccccc1CNc1nc(Nc2ccc3c(c2)CC(=O)N3)ncc1C(F)(F)F)S(C)(=O)=O`, the “%Inh” value in assay [1] is reported as 70%; in [2] it was 0%; in [3], 0%; in [4], 0%; in assay [5], 17%; in [6], 0%. Moreover, the “%Inh” value is on record as 0% in [8]; 0% in assay [9]; 87% in assay [10]; 41% in assay [11]; 0% in assay [12]; 61% in assay [13]. Besides, the “%Inh” value in assay [14] came to 0%; in [15], 0%; in assay [16] it was 0%; in assay [17], 27%; in assay [18], 0%; in assay [19], 0%. Moreover, the “%Inh” value in assay [20] was 96.5%.
For `NC(=O)Nc1sc(-c2ccc(F)cc2)cc1C(N)=O` [GW789449], the “%Inh” value turned out to be 0% in assay [1]; 6% in assay [2]; 8% in assay [3]; 35% in assay [4]; 0% in [5]; 75% in assay [6]. The “%Inh” value is reported as 26% in assay [7]; 0% in assay [8]; 43% in assay [9]; 55% in assay [10]; 99.4% in assay [11]; 37% in assay [12]. For the same compound, the “%Inh” value in assay [13] came to 98.5%; in assay [14], 0%; in [15], 0%; in [16], 79%; in assay [17], 69%; in assay [18], 14%. Further, the “%Inh” value in assay [19] and in [20] was 0% each time.
Take `Nc1nccc(-c2ccc3c(N)n[nH]c3c2)n1` [GSK1034945]: the “%Inh” value in assay [1] was 4%; in [2], 0%; in assay [3] it was 68%; in [4], 0%; in assay [5], 68%; in assay [6] it was 27%. Also, the “%Inh” value is 8% in [7]; 0% in assay [8]; 17% in assay [9]; 9% in [10]; 96.5% in assay [11]; 52% in assay [12]. The “%Inh” value in assay [13] is 91.2%; in assay [14], 3%; in assay [15] it was 14%; in assay [16] it was 77%; in assay [17], 0%; in [19] it was 56%. Further, the “%Inh” value in assay [20] stood at 0%.
In the case of `O=c1[nH]cc(-c2ccc(O)cc2)c2sc(-c3ccncc3)cc12` [GSK1033723], the “%Inh” value in assay [1] came to 1%; in assay [2], 16%; in assay [3] it was 14%; in assay [4], 0%; in assay [5] it was 10%; in assay [6], 22%. Besides, the “%Inh” value was 1% in assay [8]; 7% in [9]; 29% in assay [10]; 1% in assay [11]; 14% in assay [12]; 6% in assay [13]. For the same compound, the “%Inh” value amounted to 26% in assay [14]; 16% in assay [15]; 0% in [16]; 5% in assay [17]; 10% in [18]; 18% in assay [19]. Further, the “%Inh” value in assay [20] is 0%.
